Reference: PubChem BioAssay
Active and inactive are the calls of the source.

Assays:
[1] = optical density shifts of acrAB sulA E. coli – strain DRC41, OD650, 48 h, E. coli filamentation inducer project, primary screen (AID 1152); conditions: higher = more signal, called active from +8 up or from −8 down;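 further: E. coli MC1000 strain DRC41 lacking acrAB efflux pump and sulA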
[2] = probe aLefty1 binding on compound microarray – biochemical, small-molecule microarray, 635/667 nm fluorescence, primary screen (AID 1153); conditions: higher = more signal;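 further: score merges spot fluorescence with signal-to-noise ratio from the scanned slide images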
[3] = plasmodial surface anion channel blockers, osmotic lysis – cell-based, P. falciparum Indochina, OD700, 1 h, primary screen (AID 1154); conditions: P. falciparum Indochina infected RBC osmotic lysis, higher = more signal, called active from +8 up or from −8 down
[4] = plasmodial surface anion channel blockers, osmotic lysis – cell-based, P. falciparum Indochina, OD700, 2 h, primary screen (AID 1155);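 further: lysis reports solute entry through the parasite surface anion channel PSAC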; conditions: P. falciparum Indochina infected erythrocytes, higher = more signal, called active from +8 up or from −8 down
[5] = changes in parasitized red cell lysis, either direction – P. falciparum Indochina, OD700, 3 h, PSAC antagonist project, primary screen (AID 1156); conditions: P. falciparum-infected erythrocytes, osmotic lysis, higher = more signal, called active from +8 up or from −8 down
[6] = plasmodial surface anion channel blockers, osmotic lysis – cell-based, P. falciparum Indochina, OD700, 18 h, primary screen (AID 1157); conditions: P. falciparum Indochina infected erythrocytes, osmotic lysis OD700, 18 h; higher = more signal, called active from +8 up or from −8 down
[7] = S6 kinase pathway phospho-S6 level changes – cell-based, A549, cytoblot, luminescence, serum-stimulated, primary screen (AID 1158); conditions: 5 h, higher = more signal;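 further: serum-stimulated A549 lung adenocarcinoma cells; signal is phosphorylated S6 detected by cytoblot immunostaining with HRP secondary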
[8] = biological target: NADPH oxidase 2 (Homo sapiens) (UniProt P04839); test: compounds shifting NOX2 Amplex Red fluorescence – cell-based, HEK293-NOX2, PMA-stimulated, NOX inhibitor project, primary screen (AID 1159); conditions: 45 min, higher = more signal, called active from +8 up or from −8 down; further: test concentration not given here
[9] = biological target: NADPH oxidase 4 (Homo sapiens) (UniProt Q9NPH5); test: compounds shifting NOX4 Amplex Red fluorescence – cell-based, HEK293-NOX4, tetracycline-induced, NOX inhibitor project, primary screen (AID 1160); conditions: HEK293-NOX4, Amplex Red H2O2 fluorescence, 45 min; higher = more signal, called active from +8 up or from −8 down
[10] = biological target: NADPH oxidase 5 (Homo sapiens) (UniProt Q96PH1); test: compounds shifting NOX5 Amplex Red fluorescence – cell-based, HEK293-NOX5, NOX inhibitor project, primary screen (AID 1161); conditions: HEK293-NOX5, ionomycin, 45 min, higher = more signal
[11] = compound effects on lung adenocarcinoma cell viability – A549, calcein-AM fluorescence, 48 h, basal, profiling panel (AID 1162); conditions: higher = more signal; further: test concentration not given here
[12] = compound effects on differentiated 3T3-L1 adipocyte viability – cell-based, 3T3-L1 adipocytes, calcein-AM fluorescence, 48 h, basal, profiling panel (AID 1163); conditions: 3T3-L1 adipocytes viability, higher = more signal; further: test concentration not given here
[13] = compound effects on hepatocellular carcinoma cell viability – HepG2, calcein-AM fluorescence, 48 h, basal, profiling panel (AID 1164); conditions: higher = more signal; further: test concentration not given here
[14] = compound effects on multiple myeloma cell viability – MM1S, calcein-AM fluorescence, 48 h, basal, profiling panel (AID 1165); conditions: higher = more signal; further: test concentration not given here
[15] = calcein-AM signal in unstimulated myeloma cells – cell-based, calcein-AM fluorescence, 48 h, PK04 Diversity Set, profiling panel (AID 1166); conditions: RPMI8226 myeloma viability, higher = more signal;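 further: cells grown under basal conditions without added stimulus; test concentration not given here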
[16] = JC-1 mitochondrial signal, unstimulated HepG2 cells – cell-based, JC-1 fluorescence, 24 h, 100 nL compound, profiling panel (AID 1167); conditions: HepG2 mitochondrial potential, higher = more signal; further: test concentration not given here
[17] = JC-1 mitochondrial signal, unstimulated adipocytes – cell-based, JC-1 fluorescence, 3T3-L1 adipocytes, 24 h, 100 nL compound, profiling panel (AID 1168); conditions: JC-1 mitochondrial fluorescence, higher = more signal, called active from +8 up or from −8 down; further: test concentration not given here
[18] = JC-1 mitochondrial signal, unstimulated myeloma cells – cell-based, JC-1 fluorescence, RPMI8226, 24 h, 100 nL compound, profiling panel (AID 1169); conditions: JC-1 mitochondrial potential fluorescence, higher = more signal; further: test concentration not given here
[19] = JC-1 mitochondrial signal, unstimulated MM1S myeloma – cell-based, JC-1 fluorescence, 24 h, 100 nL compound, profiling panel (AID 1170); conditions: MM1S mitochondrial potential, higher = more signal; further: test concentration not given here
[20] = resazurin metabolic signal in A549 cells – cell-based, resazurin fluorescence, 24 h, PK04 Diversity Set, profiling panel (AID 1171); conditions: A549 viability, higher = more signal, called active from +8 up or from −8 down; further: test concentration not given here

Chain of NADPH oxidase 2 (Homo sapiens) (P04839 whole entry, looked up): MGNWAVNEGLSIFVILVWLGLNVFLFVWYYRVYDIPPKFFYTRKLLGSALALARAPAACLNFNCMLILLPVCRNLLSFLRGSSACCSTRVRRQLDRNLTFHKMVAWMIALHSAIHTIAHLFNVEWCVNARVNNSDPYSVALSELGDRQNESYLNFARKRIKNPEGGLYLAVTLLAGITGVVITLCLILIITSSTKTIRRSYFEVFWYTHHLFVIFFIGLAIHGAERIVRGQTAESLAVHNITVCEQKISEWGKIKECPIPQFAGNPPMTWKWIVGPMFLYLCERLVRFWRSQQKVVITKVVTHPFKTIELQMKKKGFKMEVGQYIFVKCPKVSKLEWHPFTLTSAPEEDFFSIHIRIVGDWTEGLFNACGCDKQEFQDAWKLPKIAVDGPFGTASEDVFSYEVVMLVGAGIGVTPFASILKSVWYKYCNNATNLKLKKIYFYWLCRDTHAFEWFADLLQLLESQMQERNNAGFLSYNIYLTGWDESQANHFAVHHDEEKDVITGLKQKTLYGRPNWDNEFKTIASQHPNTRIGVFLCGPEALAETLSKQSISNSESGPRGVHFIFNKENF
Chain of NADPH oxidase 5 (Homo sapiens) (Q96PH1 whole entry, looked up): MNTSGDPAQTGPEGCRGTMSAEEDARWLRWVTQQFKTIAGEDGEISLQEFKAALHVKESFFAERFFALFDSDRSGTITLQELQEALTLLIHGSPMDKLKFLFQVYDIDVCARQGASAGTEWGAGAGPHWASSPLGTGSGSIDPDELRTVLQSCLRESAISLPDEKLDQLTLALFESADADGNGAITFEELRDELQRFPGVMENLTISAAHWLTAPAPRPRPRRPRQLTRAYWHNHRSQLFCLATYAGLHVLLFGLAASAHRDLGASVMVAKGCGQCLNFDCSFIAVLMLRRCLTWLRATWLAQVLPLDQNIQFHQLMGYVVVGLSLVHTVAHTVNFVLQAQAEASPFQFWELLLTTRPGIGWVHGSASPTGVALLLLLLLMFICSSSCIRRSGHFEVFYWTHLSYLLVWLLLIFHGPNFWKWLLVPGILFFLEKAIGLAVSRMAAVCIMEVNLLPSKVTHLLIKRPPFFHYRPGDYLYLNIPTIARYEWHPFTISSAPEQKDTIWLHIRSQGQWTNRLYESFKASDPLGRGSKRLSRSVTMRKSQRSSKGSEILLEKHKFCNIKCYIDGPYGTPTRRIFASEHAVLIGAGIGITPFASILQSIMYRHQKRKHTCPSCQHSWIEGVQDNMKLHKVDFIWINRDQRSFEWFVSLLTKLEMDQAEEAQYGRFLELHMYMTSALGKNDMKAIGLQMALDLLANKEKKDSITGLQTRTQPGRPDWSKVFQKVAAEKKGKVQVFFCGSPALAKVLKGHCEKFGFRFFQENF
Chain of NADPH oxidase 4 (Homo sapiens) (Q9NPH5 whole entry, looked up): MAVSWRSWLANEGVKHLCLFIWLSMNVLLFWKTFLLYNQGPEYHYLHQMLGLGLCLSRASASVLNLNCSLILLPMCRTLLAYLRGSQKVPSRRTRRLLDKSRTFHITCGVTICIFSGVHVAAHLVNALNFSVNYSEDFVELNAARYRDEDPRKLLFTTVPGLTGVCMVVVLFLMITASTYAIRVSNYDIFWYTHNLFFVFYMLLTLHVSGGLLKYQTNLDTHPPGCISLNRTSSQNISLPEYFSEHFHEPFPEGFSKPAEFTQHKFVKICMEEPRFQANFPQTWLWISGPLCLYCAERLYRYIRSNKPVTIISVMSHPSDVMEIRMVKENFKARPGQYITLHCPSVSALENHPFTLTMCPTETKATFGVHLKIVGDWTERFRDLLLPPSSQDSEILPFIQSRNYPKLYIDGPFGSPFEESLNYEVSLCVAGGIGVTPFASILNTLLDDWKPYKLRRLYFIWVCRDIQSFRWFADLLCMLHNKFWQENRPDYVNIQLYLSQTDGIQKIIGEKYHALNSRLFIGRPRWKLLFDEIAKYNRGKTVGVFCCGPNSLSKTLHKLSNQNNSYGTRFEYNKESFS

Structure (SMILES)	z-score [1]	composite z-score [2]	z-score [3]	z-score [4]	z-score [5]	z-score [6]	z-score [7]	z-score [8]	z-score [9]	z-score [10]	z-score [11]	z-score [12]	z-score [13]	z-score [14]	z-score [15]	z-score [16]	z-score [17]	z-score [18]	z-score [19]	z-score [20]
CC(C)C(=C=CC[C@@H](O)c1ccc(OCCO)cc1)CCO	1.7 (inactive)	-0.0054	2.86 (inactive)	-0.421 (inactive)	-0.143 (inactive)	-1.58 (inactive)	1.42	-1.47 (inactive)	-0.462 (inactive)	-0.971	-0.45	0.721	-0.164	0.626	0.991	0.871	0.437 (inactive)	-0.21	-1.11	1.22 (inactive)
CC(C)C(=C=CC[C@@H](O)c1cccc(OCCO)c1)CCO	0.838 (inactive)	0.0919	2.96 (inactive)	0.108 (inactive)	0.607 (inactive)	0.233 (inactive)	0.617	-0.841 (inactive)	-0.471 (inactive)	-1.26	0.418	0.114	0.785	0.753	-0.25	0.436	0.258 (inactive)	0.314	-1.18	0.625 (inactive)
C=C(COC)/C(=C/C[C@H](OC(=O)c1ccncc1)c1cccc(OCCO)c1)c1cnc2ccccc2c1	-0.223 (inactive)	0.317	9.54 (active)	0.936 (inactive)	0.426 (inactive)	0.431 (inactive)	0.231	-0.0605 (inactive)	0.24 (inactive)	-0.3	-0.0119	0.222	0.596	-2.77	-0.0229	0.327	-0.0487 (inactive)	0.568	-0.704	0.251 (inactive)
COc1cc2c(cc1O)C(c1ccc(CN3CCCC3)cc1)N(Cc1cccc(OC(F)(F)F)c1)CC2 (stereo not given)	-4.5 (inactive)	-0.131	12.3 (active)	2.62 (inactive)	-0.608 (inactive)	1.14 (inactive)	-0.223	-8.71 (active)	-4.77 (inactive)	-6.04	-4.78	0.0154	-5.64	-3.22	-4.48	-3.43	1.04 (inactive)	-0.955	-2.64	-4.45 (inactive)
COc1ccc([Si](C)(C)[C@H]2[C@H](CCn3cc([C@H](O)c4ccccc4)nn3)O[C@@]3(C(=O)N(C)c4c(Br)cc(C)cc43)[C@@H]2C)cc1	0.45 (inactive)	-0.196	5.6 (inactive)	1.59 (inactive)	1.25 (inactive)	1.11 (inactive)	-0.108	0.276 (inactive)	0.825 (inactive)	0.37	-1.94	1.69	-4.58	-2.48	-4.31	-0.281	-0.162 (inactive)	-1	0.212	-2.66 (inactive)
CC#CCO[Si](C#CCCCCCC)(C(C)C)C(C)C	0.323 (inactive)	-0.0501	0.0926 (inactive)	-0.607 (inactive)	-1.09 (inactive)	0.283 (inactive)	0.393	-1.27 (inactive)	-0.681 (inactive)	-3.5	-0.5	-0.381	-0.23	-1.52	-1.03	-1.15	-0.552 (inactive)	-0.69	-1.3	0.518 (inactive)
O=c1cccc(-c2ccccc2C(F)(F)F)o1	-0.934 (inactive)	0.69	0.168 (inactive)	0.761 (inactive)	-0.627 (inactive)	0.341 (inactive)	-0.67	0.409 (inactive)	0.0518 (inactive)	-0.982	-0.976	-0.0994	0.21	0.634	-0.475	-0.72	0.254 (inactive)	0.835	-1.3	-0.262 (inactive)
CCN(CC)c1ccc(N2CC=CC34O[C@@H]5C=CCOC(=O)[C@@H]5[C@H]3C(=O)N(CCCO)[C@@H]4C2=O)cc1 (stereo not given in full)	1.33 (inactive)	0.027	0.246 (inactive)	-0.655 (inactive)	0.649 (inactive)	-1.36 (inactive)	4.3	-0.0266 (inactive)	-0.497 (inactive)	0.785	-0.0867	1.85	-0.244	1.8	0.28	0.432	0.604 (inactive)	0.19	0.536	-0.481 (inactive)
N#Cc1ccc(C(O)C2C=CC3C(=O)NC(=O)C3N2Nc2ccccn2)cc1 (stereo not given)	0.261 (inactive)	0.0341	0.104 (inactive)	-0.88 (inactive)	-0.138 (inactive)	-1.01 (inactive)	-0.0329	-1.73 (inactive)	-2.92 (inactive)	-1.67	0.517	-0.239	1.43	0.435	-0.792	-0.183	-0.277 (inactive)	0.274	-0.839	-1.36 (inactive)
